Reference: the supplement of paper PMC8371130
Counter-ions that a name gives are not always drawn.

System: HL-1
Assay: relative cell viability (CellTiter-Glo) vs DMSO control (% of DMSO control); higher = more viable cells
Method in brief: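 HL-1 mouse atrial cardiomyocytes were seeded into 384-well plates at 1000 cells per well along with compounds at 40, 200, 1000 or 5000 nM in 0.01% DMSO. After one day, the cells were moved to a hypoxic workstation (1% O2) for 48 h and then reoxygenated for 24 h in a normal incubator, while others remained in normoxia for the same period. Cell viability was measured by CellTiter-Glo luminescence and normalised to vehicle-treated control cells.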

[1] = oxygen condition: hypoxia 48 h (1% O2) + reoxygenation 24 h, 40 nM
[2] = oxygen condition: hypoxia 48 h (1% O2) + reoxygenation 24 h, 200 nM
[3] = oxygen condition: hypoxia 48 h (1% O2) + reoxygenation 24 h, 1000 nM
[4] = oxygen condition: hypoxia 48 h (1% O2) + reoxygenation 24 h, 5000 nM
[5] = oxygen condition: normoxia 72 h, 40 nM
[6] = oxygen condition: normoxia 72 h, 200 nM
[7] = oxygen condition: normoxia 72 h, 1000 nM
[8] = oxygen condition: normoxia 72 h, 5000 nM

Compound | relative cell viability [1] | relative cell viability [2] | relative cell viability [3] | relative cell viability [4] | relative cell viability [5] | relative cell viability [6] | relative cell viability [7] | relative cell viability [8]
CCCC(CCC)C(=O)O [Divalproex sodium] | 98.3 | 109 | 102 | 111 | 99.9 | 106 | 106 | 118
O=C(CCCN1CC=C(n2c(=O)[nH]c3ccccc32)CC1)c1ccc(F)cc1 [Droperidol] | 94.9 | 102 | 105 | 103 | 97.3 | 97 | 93.9 | 106
CC[C@H]1OC(=O)[C@H](C)[C@@H](O[C@H]2C[C@@](C)(OC)[C@@H](O)[C@H](C)O2)[C@H](C)[C@@H](O[C@@H]2O[C@H](C)C[C@H](N(C)C)[C@H]2O)[C@](C)(O)C[C@@H](C)/C(=N\OCOCCOC)[C@H](C)[C@@H](O)[C@]1(C)O [Roxithromycin] | 101 | 106 | 101 | 106 | 101 | 100 | 103 | 112
N[C@@H](CSCCCO)C(=O)O [Fudosteine] | 105 | 105 | 109 | 111 | 106 | 109 | 104 | 115
Cn1c(CNc2ccc(C(=N)N)cc2)nc2cc(C(=O)N(CCC(=O)O)c3ccccn3)ccc21 | 104 | 96 | 102 | 108 | 102 | 102 | 102 | 106
CCCc1cc(=O)[nH]c(=S)[nH]1 [Propylthiouracil] | 106 | 105 | 107 | 120 | 99.3 | 108 | 107 | 110
O=C(O)C1(C(=O)O)CCC1.[NH2-].[NH2-].[Pt+2] [Carboplatin] | 110 | 109 | 95.3 | 112 | 100 | 106 | 108 | 119
CCCCC(=O)N(Cc1ccc(-c2ccccc2-c2nnn[nH]2)cc1)[C@H](C(=O)O)C(C)C [Valsartan] | 104 | 97.5 | 80.6 | 51.6 | 98.1 | 95.6 | 93.8 | 45.1
COC(=O)N[C@H](C(=O)N[C@@H](Cc1ccccc1)[C@@H](O)CN(Cc1ccc(-c2ccccn2)cc1)NC(=O)[C@@H](NC(=O)OC)C(C)(C)C)C(C)(C)C [Atazanavir sulfate] | 104 | 101 | 105 | 108 | 101 | 97 | 98.5 | 116
COc1cc2nccc(Oc3ccc(NC(=O)C4(C(=O)Nc5ccc(F)cc5)CC4)cc3)c2cc1OC | 109 | 112 | 111 | 115 | 112 | 110 | 107 | 120
C[N+](C)(C)CCCCCC[N+](C)(C)C [Hexamethonium bromide] | 101 | 99.3 | 105 | 113 | 94.2 | 96.6 | 100 | 103
CO[C@H]1C[C@@H]2CC[C@@H](C)[C@@](O)(O2)C(=O)C(=O)N2CCCC[C@H]2C(=O)O[C@H]([C@H](C)C[C@@H]2CC[C@@H](OCCO)[C@H](OC)C2)CC(=O)[C@H](C)/C=C(\C)[C@@H](O)[C@@H](OC)C(=O)[C@H](C)C[C@H](C)/C=C/C=C/C=C/1C [Everolimus] | 79.5 | 75 | 73.9 | 87.5 | 70.4 | 66.9 | 66.5 | 69.7
NCCCC[C@H](N[C@@H](CCc1ccccc1)C(=O)O)C(=O)N1CCC[C@H]1C(=O)O [Lisinopril] | 111 | 94.9 | 100 | 107 | 101 | 94.7 | 107 | 108
C=CC(=O)Nc1cc(Nc2nccc(-c3cn(C)c4ccccc34)n2)c(OC)cc1N(C)CCN(C)C | 97.1 | 94.4 | 91.5 | 104 | 95.5 | 93.1 | 89.4 | 108
CCOC(=O)C1=C(C)NC(C)=C(C(=O)OC)C1c1cccc(Cl)c1Cl (stereo not drawn) [Felodipine] | 101 | 105 | 88.9 | 98.7 | 99.1 | 101 | 98 | 101
CN(C)/N=N/c1[nH]cnc1C(N)=O [Dacarbazine] | 97.5 | 107 | 110 | 113 | 105 | 106 | 107 | 113
O=c1cc[nH]c(=S)[nH]1 [2-Thiouracil] | 99.6 | 105 | 104 | 104 | 102 | 103 | 100 | 114
NC(=O)c1cn(Cc2c(F)cccc2F)nn1 [Rufinamide] | 103 | 106 | 109 | 112 | 106 | 106 | 111 | 112
CS(=O)(=O)OCCCCOS(C)(=O)=O [Busulfan] | 108 | 102 | 103 | 107 | 104 | 103 | 97.4 | 120
COC(=O)[C@H](Cc1ccccc1)NC(=O)[C@@H](N)CC(=O)O [Aspartame] | 100 | 98 | 103 | 106 | 96.5 | 102 | 100 | 98.1
Nc1nc(Cl)nc2c1ncn2[C@@H]1O[C@H](CO)[C@@H](O)[C@@H]1F [Clofarabine] | 114 | 69.7 | 6.59 | 2.39 | 106 | 62.6 | 3.43 | 1.95
